We go through ten molecules from PubChem BioAssay (NCATS).

Assay [1] can be described thus: HPAF-II 24hr Apoptosis Induction qHTS against the NCATS CANVASS Library (AID 1347356). An outline of the steps: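 Luminescent caspase-3/7 signal (DEVD substrate, Caspase-Glo) served as read-out, taken 15 min after reagent addition to HPAF-II cells exposed 24 h to compounds.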
In general terms: Quantitative high-throughput screening tests each substance at several concentrations.

The nature of assay [2]: HEK293 18hr Apoptosis Induction qHTS against the NCATS CANVASS Library (AID 1347357). An outline of the steps: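 Caspase-3/7 luminescence (DEVD substrate, Caspase-Glo) after 18 h compound exposure of HEK293 cells, 500 cells/well; 11-point series; doxorubicin titration as control.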
Assay [3] in a line: HPAF-II 12hr Apoptosis Induction qHTS against the NCATS CANVASS Library (AID 1347358). An outline of the steps:
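500 HPAF-II cells/well; cmpds 11-pt; 12 hr, 37 degrees C/5% CO2; Caspase-Glo 3/7 added, 15 min RT dark; luminescence read. Doxorubicin titration as control.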

Assay [4] is described as follows: HPAF-II 18hr Apoptosis Induction qHTS against the NCATS CANVASS Library (AID 1347360). Summed up:
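Caspase-Glo 3/7 luminescence (DEVD substrate) after 15 min RT; HPAF-II, 500 cells/well, 18 h compound exposure at 37 degrees C, qHTS series; doxorubicin control 0.1nM - 4uM.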

A short description of assay [5]: HEK293 12hr Apoptosis Induction qHTS against the NCATS CANVASS Library (AID 1347361). An outline of the steps:
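500 HEK293 cells/well; cpds pin-transferred, 11-pt conc series; 12 h, 37 degrees C/5% CO2; Caspase-Glo 3/7 added, 15 min RT dark; luminescence.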

Assay [6] deals with Luciferin 4-monooxygenase (Photinus pyralis) (UniProt P08659). In words: Firefly luciferase counterscreen qHTS: Assay Interference Panel against the NCATS CANVASS Library (AID 1347363). Further: series mostly up to about 57 µM. An outline of the steps: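 Purified P. pyralis luciferase was added to compounds (11-point series) preincubated 15 min at room temperature with substrate containing 0.013 mM D-luciferin and 0.013 mM ATP; luminescence was read after 5 min.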
Chain of Luciferin 4-monooxygenase (Photinus pyralis) (P08659 whole entry, looked up): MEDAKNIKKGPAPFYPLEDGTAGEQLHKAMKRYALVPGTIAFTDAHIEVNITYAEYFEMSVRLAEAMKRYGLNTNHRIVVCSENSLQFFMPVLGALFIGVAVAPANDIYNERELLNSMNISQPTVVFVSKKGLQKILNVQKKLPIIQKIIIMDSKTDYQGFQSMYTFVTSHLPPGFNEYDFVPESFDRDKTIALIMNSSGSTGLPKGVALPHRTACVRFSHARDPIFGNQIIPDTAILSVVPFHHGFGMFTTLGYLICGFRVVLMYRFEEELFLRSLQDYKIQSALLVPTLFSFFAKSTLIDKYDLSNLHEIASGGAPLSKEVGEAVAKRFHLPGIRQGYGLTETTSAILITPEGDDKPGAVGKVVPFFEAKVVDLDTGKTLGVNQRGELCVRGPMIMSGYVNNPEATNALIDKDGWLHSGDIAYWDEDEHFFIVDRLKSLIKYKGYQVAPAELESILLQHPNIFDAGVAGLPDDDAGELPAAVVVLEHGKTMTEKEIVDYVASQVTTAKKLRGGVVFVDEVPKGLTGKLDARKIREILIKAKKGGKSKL

The nature of assay [7]: qHTS for ATAD5 Agonist screened against the NCATS CANVASS Library (AID 1347367). Further: potency means the concentration at half of the fitted maximal effect. An outline of the steps:
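Luminescence read-out: ATAD5-driven luciferase in stably transfected HEK 293T cells, which rises post-transcriptionally with DNA damage. Cells were exposed 16hr at 37C to test compound; a CellTiter-Fluor fluorescence read (1hr) measured viability first.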

Assay [8] is described as follows: J3T Cancer Cell Toxicity qHTS against the NCATS CANVASS Library (AID 1347371). Further: potency means the concentration at half of the fitted maximal effect. Summed up: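 Cells plated at 500 per well, compounds pin-transferred, plates incubated 72 hr at 37C, then CellTiterGlo added and luminescence read to measure ATP content.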
In assay [9] the target is Nuclear receptor subfamily 1 group I member 3 (Homo sapiens) (UniProt Q14994). In words: qHTS for Constitutive Androstane Receptor (CAR) Agonist screened against the NCATS CANVASS Library (AID 1347373).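 Further: every well also contained 1.5 µM PK11195 alongside the test compound.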 Further: potency means the concentration at half of the fitted maximal effect. An outline of the steps: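 HepG2-hCAR-CYP2B6 cells, 2500/well, attached 4hr; cpd + PK11195 1.5uM final; 24hr 37C 5% CO2. CellTiter-Fluor viability read, then ONE-Glo luminescence for CAR activation.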
Chain of Nuclear receptor subfamily 1 group I member 3 (Homo sapiens) (Q14994 whole entry, looked up): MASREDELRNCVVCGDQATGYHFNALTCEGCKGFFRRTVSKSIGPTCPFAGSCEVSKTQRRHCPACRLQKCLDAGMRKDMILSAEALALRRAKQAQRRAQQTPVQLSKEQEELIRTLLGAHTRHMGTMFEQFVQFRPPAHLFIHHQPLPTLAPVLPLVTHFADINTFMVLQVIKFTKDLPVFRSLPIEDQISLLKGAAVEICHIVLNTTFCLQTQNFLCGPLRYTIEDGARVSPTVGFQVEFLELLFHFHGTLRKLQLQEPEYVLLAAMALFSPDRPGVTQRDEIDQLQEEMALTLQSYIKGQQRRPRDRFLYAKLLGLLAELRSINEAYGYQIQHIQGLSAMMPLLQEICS

Assay [10] in a line: qHTS for Hypoxia signaling pathway (HIF-1) agonists against the NCATS CANVASS Library (AID 1347375). Summed up: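 ME-180 HRE-bla reporter cells; 2,000/well, 0.5% dialyzed FBS; cpd added after 5 h, 17 h 37C/5% CO2; CCF4-AM 2 h RT; FRET 460/530 nm; CellTiter-Glo viability same wells, 30 min.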
A short description of assay [11]: DH5-alpha competent E. coli microbial cell viability qHTS against the NCATS CANVASS Library (AID 1347377). Conditions: outcome: dose series up to 46.1 µM unless noted. An outline of the steps: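 qHTS, 11-pt; E. coli DH5-alpha, 0.2 OD; o/n 37C/5% CO2; BacTiter-Glo, 20 min RT; luminescence.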
Assay [12] in a line: qHTS for H2AX Agonists against the NCATS CANVASS Library (AID 1347378). Summed up:
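TR-FRET readout (ex 320 nm, em 665/620 nm ratio) of phospho-H2AX (S139) in CHO-K1 lysates. Cells treated 3 hr at 37C with compound titration, 0.76% DMSO; lysis 30 min, antibody detection 24 hr at RT.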

Assay [13] is described as follows: Inflammasome Signaling qHTS Counterscreen: IL-1-beta AlphaLISA counterscreen against the NCATS CANVASS Library (AID 1347381).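 Further: cell-free check with purified IL-1β in medium and no THP-1 cells; series mostly up to about 57 µM.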 An outline of the steps:
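Cell-free interference check: compounds added to medium spiked with 4 pg purified IL-1β. Anti-IL-1β acceptor beads (6 ug/mL) with 0.6 nM biotinylated antibody added for 1 h at RT, then streptavidin donor beads (24 ug/mL) for 30 min in the dark. AlphaLISA read at 680/615 nm.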

The nature of assay [14]: Cytotoxicity qHTS for assessment of Hepg2 cells membrane integrity screened against the NCATS CANVASS Library (AID 1347387). Summed up:
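qHTS, 11-pt conc. series, 0.59 nM - 46 uM final; HepG2 2000 cells/well, overnight attachment; 5 hr compound exposure 37C/5% CO2; CytoTox-ONE, 10 min RT; fluorescence ex560/em590 = LDH from damaged membranes.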

Assay [15] is described as follows: qHTS for activators of dead-cell proteases activity screened against the NCATS CANVASS Library (AID 1347392).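 Further: luminescence from protease leaking out of membrane-damaged cells cleaving impermeant substrate; rising signal means more cytotoxicity.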 An outline of the steps: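 HepG2 cells (2000/well) attached 18 h at 37C, then exposed 5 h to compounds (11-point qHTS). Dead-cell protease activity read as luminescence from cell-impermeant AAF-aminoluciferin substrate after 15 min at room temperature.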

Inconclusive results are not listed. Calls of active or inactive are those of the source. The call rests on the fitted dose curve; in most records, active means well fitted curve in the direction sought with a large enough effect; inconclusive means small, poorly fitted or top-dose-only effect, or another doubt; inactive means no such curve, though single readings can be large; an effect the other way counts as inactive or inconclusive.

Regarding `C/C=C(\C)C(=O)O[C@@H]1[C@@H](O)[C@@H]2O[C@H]3[C@H](O[C@@H](CCCCC)CCCCCCC(=O)CCC(=O)OC[C@@H](O2)[C@H]1OC(=O)/C=C/c1ccccc1)O[C@H](C)[C@H](OC(C)=O)[C@@H]3O`, the molecule was classed as inactive in assay [1], in [2], in assay [3], in assay [4], in assay [5] and in assay [10]. For the same molecule, the molecule was called inactive in assay [11], in assay [13], in assay [14] and in assay [15]. In addition, the Potency entry in [6], in [7], in [8], in [9] and in assay [12] was “inactive” each time.
Regarding `CCCCC1CC[C@H]2CCCC(CCC)N12` (stereo not given in full), the molecule was called inactive in assay [1], in assay [2], in assay [3], in assay [4], in assay [5] and in [10]. Also, the call in [11], in assay [13], in [14] and in [15] was inactive. The Potency entry in assay [6], in assay [7], in assay [8], in assay [9] and in assay [12] was “inactive” each time.
For `C/C=C1/CN2CC[C@@]34c5ccccc5N(C)[C@@H]3[C@@H]2C[C@@H]1[C@H]4C(=O)OC`, the molecule was classed as inactive in assay [1], in assay [2], in assay [3], in assay [4], in [5] and in assay [10]. Further, the molecule was called inactive in assay [11], in [13], in assay [14] and in assay [15]. For the same molecule, the Potency entry in assay [6], in [7], in assay [8], in [9] and in assay [12] was “inactive” throughout.
Consider `C/C=C/[C@@H]1[C@H]2C[C@@H](C)CC[C@@H]2C(C)=C[C@H]1C(=O)c1c(O)c(-c2ccc(O)cc2)c[nH]c1=O`, for which the molecule was called inactive in assay [1], in [2], in assay [3], in assay [4], in [5] and in [10]. Further, the result in [11], in assay [13], in assay [14] and in assay [15] was inactive. The Potency entry in [6], in assay [7], in assay [8], in assay [9] and in assay [12] was “inactive” in each case.
As to `CO[C@H]1[C@H](O[C@H]2CC[C@]3(C=O)[C@H]4CC[C@]5(C)[C@@H](C6=CC(=O)OC6)CC[C@]5(O)[C@@H]4CC[C@]3(O)C2)O[C@H](C)[C@H](O)[C@@H]1OC`, the molecule was classed as inactive in [1], in assay [2], in assay [3], in [4], in [5] and in assay [10]. Besides, the result in assay [11], in assay [13], in [14] and in assay [15] was inactive. The Potency entry in [6], in assay [7], in assay [9] and in assay [12] was “inactive” each time. Besides, the Potency in assay [8] is 372 nM (active).
For `CO[C@H]([C@@H](C)[C@H]1O[C@]1(C)C[C@H](C)/C=C/C=C(\C)[C@H]1O[C@@H](CC(=O)O)CC[C@@H]1C)[C@@H](C)O`, the molecule was classed as inactive in [1], in assay [2], in assay [3], in assay [4], in assay [5] and in assay [10]. In addition, the outcome in assay [11], in assay [13], in [14] and in assay [15] was inactive. In addition, the Potency result in assay [6] and in assay [12] was “inactive” throughout. Also, the Potency was 46.7 nM (active) in [7], 20.9 nM (active) in [8] and 105 nM (active) in [9].
In the case of `O[C@H]1C=C[C@@]23CCN(Cc4cc5c(cc42)OCO5)[C@@H]3C1`, the molecule was classed as inactive in assay [1], in [2], in assay [3], in assay [4], in assay [5] and in [10]. In addition, the result in assay [11], in assay [13], in assay [14] and in assay [15] was inactive. For the same molecule, the Potency result in assay [6], in assay [7], in [8], in [9] and in [12] was “inactive” in each case.
Consider `C=CC(C)(C)[C@@]12C[C@H]3C(=O)N/C(=C/c4cnc[nH]4)C(=O)N3[C@@H]1Nc1ccccc12`, for which the molecule was classed as inactive in [1], in assay [2], in assay [3], in assay [4], in assay [5] and in [10]. The call in [11], in assay [13], in assay [14] and in assay [15] was inactive. Also, the Potency entry in [6], in assay [7], in [8], in [9] and in [12] was “inactive” each time.
For the molecule `C[C@]12CCC3[C@@H](CC[C@@H]4C[C@@H](O)CC[C@]34CO)[C@@]1(O)CC[C@@H]2C1=CC(=O)OC1` (stereo not given in full), the molecule was called inactive in assay [1], in [2], in assay [3], in [4], in assay [5] and in assay [10]. For the same molecule, the call in assay [11], in [13], in [14] and in [15] was inactive. Further, the Potency result in [6], in [7], in assay [9] and in [12] was “inactive” each time. The Potency in assay [8] was 2960 nM (active).
On to `CO[C@@]12c3c(C)cc(O)c4c(=O)occ(c34)C(=O)[C@@H]1[C@]13COC(=O)c4c(O)cc(C)c(c41)C(=O)[C@H]2[C@@H]3OC(C)=O`, for which the molecule was called inactive in assay [1], in assay [2], in assay [3], in assay [4], in assay [5] and in assay [10]. Besides, the result in assay [11], in [13], in assay [14] and in assay [15] was inactive. The Potency entry in [6], in [7], in [8], in [9] and in assay [12] was “inactive” throughout.
